# Results: PubChem BioAssay (NCI)
# Compounds without any hit were thinned out: in the full panel of roughly 83,000, 20% have a hit.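 Negative percent growth values reflect cell death: -40 means 40% of the cells present at the start died, and -100 means all died.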 A number with no mark means an inactive call. Active and inactive are the calls of the source. Rule for the calls: active = growth percent below 10; inactive = the rest.
# Tests used:
# Assay in all cases: NCI-60 one-dose screen, 48 h (100 = growth as untreated, 0 = no growth, -100 = all killed)
# [1] = system: RPMI-8226 leukemia; conditions: 10 µM unless noted
# [2] = system: OVCAR-8 ovarian; conditions: 10 µM unless noted
# [3] = system: OVCAR-5 ovarian; conditions: 10 µM unless noted
# [4] = system: OVCAR-4 ovarian; conditions: 10 µM unless noted
# [5] = system: OVCAR-3 ovarian; conditions: 10 µM unless noted
# [6] = system: HS 578T breast; conditions: 10 µM unless noted
# [7] = system: NCI/ADR-RES ovarian; conditions: 10 µM unless noted
# [8] = system: T-47D breast; conditions: 10 µM unless noted
# [9] = system: BT-549 breast; conditions: 10 µM unless noted
# [10] = system: MDA-MB-435 melanoma; conditions: 10 µM unless noted
# [11] = system: SW-620 colon; conditions: 10 µM unless noted
# [12] = system: MCF7 breast; conditions: 10 µM
# [13] = system: HCT-116 colon; conditions: 10 µM unless noted
# [14] = system: HCC-2998 colon; conditions: 10 µM unless noted
# [15] = system: KM12 colon; conditions: 10 µM unless noted
# [16] = system: SK-OV-3 ovarian; conditions: 10 µM unless noted
# [17] = system: IGROV1 ovarian; conditions: 10 µM unless noted
SMILES,growth [1],growth [2],growth [3],growth [4],growth [5],growth [6],growth [7],growth [8],growth [9],growth [10],growth [11],growth [12],growth [13],growth [14],growth [15],growth [16],growth [17]
COc1ccc2occ(C3=C(c4c[nH]c5ccccc45)C(=O)NC3=O)c2c1,53%,63.9%,68.6%,-24.3% (active),26.8%,33.9%,20.5%,57%,35.7%,1.76% (active),22.6%,21.6%,26.5%,74.5%,20.8%,–,–
Clc1ccc(COc2ccc(Nc3ncnc4onc(-c5ccccc5)c34)cc2)cc1,74.8%,92.2%,92.8%,7.69% (active),92.8%,82.1%,77%,77%,89.1%,73.1%,68.1%,75.9%,72.1%,106%,88.9%,–,–
O=Cc1c(OCc2cnnn2CC(=O)Nc2ccc(Br)cc2)ccc2ccccc12,104%,96.1%,95%,97%,97.2%,85.1%,90.5%,78.7%,80.8%,102%,91.3%,84.1%,101%,94.3%,88.7%,–,–
CCOC(=O)c1ccc2[nH]c(-c3ccccc3)cc(=O)c2c1,88.2%,97.6%,101%,–,106%,104%,102%,105%,103%,107%,103%,99.8%,99.4%,112%,–,112%,92.5%
CNCCNc1nc2ccccc2c2c(=O)c3cc(OC)ccc3sc12,-17.2% (active),26.3%,70.8%,29.7%,-40.7% (active),56%,51.5%,–,76.1%,-86.1% (active),-78.3% (active),-56.9% (active),-82.3% (active),-68.7% (active),-75.7% (active),–,42.8%
CCCCc1ccc(NS(=O)(=O)c2cc3c4c(c2)CCN4C(=O)CC3)cc1,21.9%,15.9%,52.5%,–,32.2%,47.8%,7.47% (active),25.4%,0.335% (active),29.6%,25.3%,16.2%,13.4%,19%,21%,30.8%,11.3%
COc1cccc(-c2nn(C)c3sc(C(=O)NCCN4CCN(c5ccccc5F)CC4)cc23)c1,-18.3% (active),88%,88.4%,–,64.9%,63%,84.9%,57.4%,90.8%,-55.7% (active),74.6%,15.1%,33.5%,-41.1% (active),54.2%,88.7%,65.2%
CCn1c(SCC(=O)Nc2cc(C(F)(F)F)ccc2Cl)nc2ccccc2c1=O,14.2%,60.9%,78.3%,–,52.4%,43.8%,47.3%,50.6%,64.3%,18.1%,49.1%,28.9%,32.2%,11.7%,10.3%,76.5%,34.2%
CCN1CCN(c2cc(C)c3cc(NC(=O)c4ccc(OC)c(OC)c4)ccc3n2)CC1,16.7%,58.9%,88.7%,–,12.5%,32.6%,28.1%,58.4%,42.3%,-42% (active),16.7%,17.9%,26.3%,81.9%,26.2%,39.8%,36.6%
COc1cc(CNC(=O)Cc2ccccc2)ccc1OCc1cn(-c2ccc(F)cc2)nn1,89.8%,95.5%,108%,78.2%,107%,99.1%,94.7%,94.7%,99.8%,98.4%,109%,91.8%,102%,106%,108%,–,–
